Test results reported in PubChem BioAssay (NCI).
Several values for one entry are separate records, joined by “and”; a condition that tells them apart may be missing. Equal entries are not always repeated. About 79,000 compounds went through this panel and 15% of them were active in at least one assay; those are over-represented in the sample as a whole. No stated cut-off is given here; in the data, active means growth inhibition above about 70%; inactive means the rest. Where a SMILES comes first, the peptide text is derived from it. Bridges are numbered along the chain shown (N, C = ends). [ ]: non-standard residue; d: D form. Aib = CC(C)(N)C(=O)O; βAla = NCCC(=O)O

Experiments:
[1] = NCI Yeast Anticancer Drug Screen. Data for the rad50 strain (AID 155);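 further: 0% = growth of vehicle-only cultures of the same strain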; conditions: S. cerevisiae rad50 strain growth inhibition, active compounds read high; at 50.0 µM unless noted
How it was run: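 Vehicle-treated cultures provide the reference for the growth inhibition reported for compound-exposed, repair-deficient yeast.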

[2] = NCI Yeast Anticancer Drug Screen. Data for the mec2-1 strain (AID 157); conditions: S. cerevisiae mec2-1 strain, active compounds read high; at 50.0 µM unless noted
How it was run: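 Cells of the genetically defined mec2-1 yeast strain are incubated with test compound. Inhibition of growth is calculated against vehicle-treated controls.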

[3] = NCI Yeast Anticancer Drug Screen. Data for the sgs1 mgt1 strain (AID 161);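 further: 0% = growth of cultures given vehicle only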; conditions: S. cerevisiae sgs1 mgt1 strain, active compounds read high; at 50.0 µM unless noted
How it was run: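 Inhibition of yeast growth, normalised to vehicle-treated controls, is reported for a strain bearing genetic alterations in DNA damage repair.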

[4] = NCI Yeast Anticancer Drug Screen. Data for the cln2 rad14 strain (AID 165);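 further: 0% = growth equal to vehicle treated cultures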; conditions: S. cerevisiae cln2 rad14 strain, active compounds read high; at 50.0 µM unless noted
How it was run: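 The screen exposed genetically defined yeast (cln2 rad14) to test compounds and scored growth inhibition relative to vehicle-treated controls.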

[5] = NCI Yeast Anticancer Drug Screen. Data for the bub3 strain (AID 167); conditions: S. cerevisiae bub3 mutant strain, active compounds read high; at 50.0 µM unless noted
How it was run: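 Mutant yeast screening strain plus compound; vehicle-treated cultures serve as the 0% inhibition reference.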

[6] = NCI Yeast Anticancer Drug Screen. Data for the mlh1 rad18 strain (AID 175); conditions: S. cerevisiae mlh1 rad18 strain growth inhibition, active compounds read high; at 50.0 µM unless noted
How it was run: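 Compound-treated yeast growth, normalised to vehicle controls. Strain bears defined DNA repair mutations.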

Measured: growth inhibition

CCOC(=O)C1=CC(C(=O)OCC)=C2C=CC=C3C=CC=C1N32
inactive: [1] 7.75% | [2] 8.7% | [3] 25.9% | [4] -1.65% | [5] -18% | [6] -2.95%

COCc1ccc2c(c1)C(O)NC(=O)O2 (stereo unspecified)
inactive: [1] 4.75% | [2] -4.05% | [3] 13.3% | [4] -28.2% | [5] -8.55% | [6] 16.1%

CC(CCO)CCCO (stereo unspecified)
inactive: [1] -22.1% | [2] -11.8% | [3] 7.35% | [4] -13.8% | [5] -26.2% | [6] -26.8%

Fc1ccc2c(c1)-c1ccccc1C2
inactive: [1] -0.1% | [2] -14.6% | [3] -2.65% | [4] 4.95% | [5] -0.95% | [6] -19.6%

COc1ccc(/C=N/N2CN(C(C)C(=O)O)B(NCCC(C)C)N=C2N)cc1OC (stereo unspecified)
inactive: [1] -0.5% | [2] -10.3% | [3] 20.9% | [4] 6.3% | [5] 29.2% | [6] -4.1%

N#Cc1ccc2c(c1)-c1cc(C#N)ccc1C2c1ccccc1
inactive: [1] 8.95% | [2] -10.8% | [3] -3.45% | [4] -42.5% | [5] -4.8% | [6] -6.95%

O=C1OC(=O)C2=C1CCc1ccc3ccccc3c12
inactive: [1] -29.8% | [2] -22.1% | [3] 5.9% | [4] -29.6% | [5] 5.75% | [6] -5.2%

CC(C)NC(=O)c1ccc(Cl)cc1Cl
inactive: [1] 26.9% | [2] 27.9% | [3] 15.6% | [4] 10.9% | [5] 3.7% | [6] 12%

CC1(C)NC(=O)C(NC(=O)C(N)CC(=O)O)CCCCNC(=O)CCNC1=O (stereo unspecified) (H-DK[Aib][βAla]; lactam 2-C; configuration not given here)
inactive: [1] -4.35% | [2] -67.5% | [3] -32.3% | [4] -10.6% | [5] 6.35% | [6] -17.9%

O=C1CCCC2CCCC(=O)N12
inactive: [1] -1.35% | [2] -0.85% | [3] -0.4% | [4] 8.9% | [5] 1% | [6] -9.7%

CN1C(=O)C/C(=C/[N+](=O)[O-])c2ccccc21
inactive: [1] 3.5% | [2] -1.05% | [3] 4.2% | [4] 8.05% | [5] 3.3% | [6] -18.9%

O=c1n(-c2ccccc2)c(=O)n2n1C1C3C4C5C3C2C5(F)C41 (stereo unspecified)
inactive: [1] -7.3% | [2] 8.45% | [3] 5.95% | [4] 13.7% | [5] 6.75% | [6] 12.3%

CCNC(=O)CCCC(=O)OC
inactive: [1] 9.75% | [2] 4.55% | [3] 18.9% | [4] 14.6% | [5] 7.35% | [6] 2.2%

C[N+](C)(C)c1ccc2[nH]c3ccccc3c2c1
inactive: [1] 8.7% | [2] -11.2% | [3] 8.25% | [4] -27.8% | [5] -6.5% | [6] 7.55%

NC1CCC(C(=O)O)CC1 (stereo unspecified)
inactive: [1] -3% and -3.15% | [2] 0.95% and 15.9% | [3] -3.5% and 4.4% | [4] -52% and 57% | [5] 6.15% and 61.3% | [6] -7.65% and 28.4%

CC(C)(C)SC(=S)SCC(=O)c1ccc(F)cc1
inactive: [1] 4.35% | [2] -36.4% | [3] 8.65% | [4] -10.4% | [5] -1.65% | [6] 1.5%

CCN(CC)CCCCCCNc1cc(O)cc2cccnc12
inactive: [1] 18.5% | [2] 30.8% | [3] 44% | [4] 8.45% | [5] 11.4% | [6] 14.4%

COC(=O)c1cc(-c2ccc(N)cc2)n2c(N)nnc2n1
inactive: [1] 15% | [2] 23.4% | [3] 25.8% | [4] -1.55% | [5] 2.45% | [6] 18.6%

Cc1cc([N+](=O)[O-])ccc1NC(=O)n1nnc2cc(Cl)ccc21
inactive: [1] -5.55% | [2] 0.35% | [3] -5.85% | [4] 1.1% | [5] 21% | [6] 6.9%

O=NNc1ccc(S(=O)(=O)c2ccc3ccccc3c2)cn1
inactive: [1] 31.7% | [2] 12.8% | [3] -24.9% | [4] -8.95% | [5] -25.6% | [6] -88.5%

CN(C)c1ccc(N)c(N)c1
inactive: [1] -13.5% | [2] -34.8% | [3] -4.45% | [4] 12.1% | [5] 5.95% | [6] -12.9%
